Of roughly 7,900 targets only a part is listed; those with a hit were picked by preference. About 0.6% of all pairs of compound and target were hits.
Key:
Assay in all cases: log2 fold change, soluble protein after heating vs DMSO (PISA); higher = thermal stabilisation; K562 cells, 10 uM, 30 min; active = over 0.2 and 3.5 SD of the protein, either way, in both replicates (recomputed)
[1] = compound: CC1=C(C=C(C=C1)NC(=O)C2=CC(=CC=C2)C(C)(C)C#N)NC3=CC4=C(C=C3)N=CN(C4=O)C
Method in brief: (§1)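 Quantification of soluble protein used TMTpro 16plex LC-MS/MS, with channel sums equalised. Samples were the supernatant after 21,000xg for 90 min of pooled aliquots from K562 cells (2×10^6 cells/mL) treated with 10 μM compound for 30 min, heated for 3 min over 48°C-58°C, and extracted in PBS with 0.5% NP-40 at 4°C. Values, from duplicates, describe thermal stability against control samples on a log2 fold-change scale.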

[2] = compound: CC1=C(C=C(C=C1)NC(=O)C2=CC(=CC=C2)N(C)C)NC(=O)C3=CC=C(C=C3)O
Method in brief: as §1

[3] = compound: CC1=CC=C(C=C1)SC2=C3C=C(SC3=CN=C2)C(=O)N
Method in brief: as §1

[4] = compound: CC1=NC(=CC=C1)C2=C(N=C(N2)C(C)(C)C)C3=CC4=NC=CN=C4C=C3
Method in brief: as §1

Nexturastat A = compound: CCCCN(Cc1ccc(C(=O)NO)cc1)C(=O)Nc1ccccc1 [Nexturastat A]
Method in brief: as §1

vemurafenib = compound: CCCS(=O)(=O)Nc1ccc(F)c(C(=O)c2c[nH]c3ncc(-c4ccc(Cl)cc4)cc23)c1F [vemurafenib]
Method in brief: as §1

[5] = compound: CCCS(=O)(=O)Nc1ccc(F)c(C(=O)c2c[nH]c3ncc(Cl)cc23)c1F
Method in brief: as §1

[6] = compound: CCCc1cc(C)[nH]c(=O)c1CNC(=O)c1cc(-c2ccnc(N3CCN(C)CC3)c2)cc2c1cnn2C(C)C
Method in brief: as §1

givinostat = compound: CCN(CC)Cc1ccc2cc(COC(=O)Nc3ccc(C(=O)NO)cc3)ccc2c1 [givinostat]
Method in brief: as §1

barasertib = compound: CCN(CCCOc1ccc2c(Nc3cc(CC(=O)Nc4cccc(F)c4)[nH]n3)ncnc2c1)CCOP(=O)(O)O [barasertib]
Method in brief: as §1

[7] = compound: CC[C@@H]1C(=O)N(C)c2cnc(Nc3ccc(C(=O)NC4CCN(C)CC4)cc3OC)nc2N1C1CCCC1
Method in brief: as §1

volasertib = compound: CC[C@@H]1C(=O)N(C)c2cnc(Nc3ccc(C(=O)N[C@H]4CC[C@H](N5CCN(CC6CC6)CC5)CC4)cc3OC)nc2N1C(C)C [volasertib]
Method in brief: as §1

[8] = compound: CC[C@H](C)N1C=C(C2=C(C=C(C=C21)C3=CN=C(C=C3)N4CCNCC4)C(=O)NCC5=C(C=C(NC5=O)C)C)C
Method in brief: as §1

epoxomicin = compound: CC[C@H](C)[C@@H](C(=O)N[C@@H]([C@@H](C)O)C(=O)N[C@@H](CC(C)C)C(=O)[C@]1(CO1)C)NC(=O)[C@H]([C@@H](C)CC)N(C)C(=O)C [epoxomicin]
Method in brief: as §1

[9] = compound: CCn1c(C(=O)N(C2CC2)C2CC2)cc2c3c(ncn3C)c(Nc3cc(C)n(C)n3)nc21
Method in brief: as §1

[10] = compound: CCn1cc(-c2ccnc3[nH]c(-c4cccc(CN(C)C)c4)cc23)c(-c2ccc(NC(=O)N(C)C)cc2)n1
Method in brief: as §1

[11] = compound: CN(C)CC(=O)Nc1ccc2[nH]c(=O)c3ccccc3c2c1
Method in brief: as §1

rosiglitazone = compound: CN(CCOC1=CC=C(C=C1)C[C@H]2C(=O)NC(=O)S2)C3=CC=CC=N3 (racemic) [rosiglitazone]
Method in brief: as §1

[12] = compound: CN1C2=C(C3=C1C(=O)N(N=C3)CC4=CC(=CC=C4)N)SC(=C2)S(=O)C
Method in brief: as §1

[13] = compound: CN1CCC(CNc2ccc3ncc(-c4cccc(OC(F)(F)F)c4)n3n2)CC1
Method in brief: as §1

Measured: log2 fold change

MTMR14 (UniProt Q8NCE2)
inactive: [1] -0.009 | [2] -0.048 | [3] -0.004 | [4] 0.02 | Nexturastat A 0.028 | vemurafenib -0.02 | [5] 0.071 | [6] -0.016 | givinostat 0.061 | barasertib 0.019 | [7] -0.194 | [8] 0.037 | epoxomicin 0.019 | [9] 0.009 | [10] -0.056 | [11] 0.001 | rosiglitazone 0.026 | [12] 0.022 | [13] -0.039
active: volasertib -0.622

NCAPG (UniProt Q9BPX3)
active: volasertib -0.506
inactive: [1] 0.086 | [2] -0.074 | [3] 0.027 | [4] 0.038 | Nexturastat A 0.011 | vemurafenib 0.056 | [5] 0.091 | [6] 0.064 | givinostat 0.081 | barasertib 0.064 | [7] -0.105 | [8] 0.059 | epoxomicin 0.023 | [9] -0.002 | [10] 0.003 | [11] 0.04 | rosiglitazone 0.066 | [12] 0.004 | [13] 0.092

NDUFAF6 (UniProt Q330K2)
active: [13] -0.721
inactive: [1] 0.055 | [2] 0.068 | [3] 0.169 | [4] 0.024 | Nexturastat A -0.052 | vemurafenib -0.055 | [5] 0.035 | [6] -0.088 | givinostat -0.063 | barasertib -0.01 | [7] -0.27 | volasertib -0.027 | [8] -0.028 | epoxomicin 0.055 | [9] -0.089 | [10] -0.059 | [11] -0.078 | rosiglitazone 0.134 | [12] -0.014

NUP98 (UniProt P52948)
inactive: [1] -0.042 | [2] 0.064 | [3] -0.003 | [4] 0.031 | Nexturastat A 0.061 | vemurafenib 0.037 | [5] 0.068 | [6] 0.036 | givinostat 0.081 | barasertib 0.037 | [7] -0.12 | [8] 0.084 | epoxomicin -0.012 | [9] -0.027 | [10] -0.018 | [11] 0.039 | rosiglitazone 0.068 | [12] 0.033 | [13] -0.038
active: volasertib -0.276

MYH11 isoform 2 (UniProt P35749)
UniProt P35749, sequence (P35749 whole entry, looked up): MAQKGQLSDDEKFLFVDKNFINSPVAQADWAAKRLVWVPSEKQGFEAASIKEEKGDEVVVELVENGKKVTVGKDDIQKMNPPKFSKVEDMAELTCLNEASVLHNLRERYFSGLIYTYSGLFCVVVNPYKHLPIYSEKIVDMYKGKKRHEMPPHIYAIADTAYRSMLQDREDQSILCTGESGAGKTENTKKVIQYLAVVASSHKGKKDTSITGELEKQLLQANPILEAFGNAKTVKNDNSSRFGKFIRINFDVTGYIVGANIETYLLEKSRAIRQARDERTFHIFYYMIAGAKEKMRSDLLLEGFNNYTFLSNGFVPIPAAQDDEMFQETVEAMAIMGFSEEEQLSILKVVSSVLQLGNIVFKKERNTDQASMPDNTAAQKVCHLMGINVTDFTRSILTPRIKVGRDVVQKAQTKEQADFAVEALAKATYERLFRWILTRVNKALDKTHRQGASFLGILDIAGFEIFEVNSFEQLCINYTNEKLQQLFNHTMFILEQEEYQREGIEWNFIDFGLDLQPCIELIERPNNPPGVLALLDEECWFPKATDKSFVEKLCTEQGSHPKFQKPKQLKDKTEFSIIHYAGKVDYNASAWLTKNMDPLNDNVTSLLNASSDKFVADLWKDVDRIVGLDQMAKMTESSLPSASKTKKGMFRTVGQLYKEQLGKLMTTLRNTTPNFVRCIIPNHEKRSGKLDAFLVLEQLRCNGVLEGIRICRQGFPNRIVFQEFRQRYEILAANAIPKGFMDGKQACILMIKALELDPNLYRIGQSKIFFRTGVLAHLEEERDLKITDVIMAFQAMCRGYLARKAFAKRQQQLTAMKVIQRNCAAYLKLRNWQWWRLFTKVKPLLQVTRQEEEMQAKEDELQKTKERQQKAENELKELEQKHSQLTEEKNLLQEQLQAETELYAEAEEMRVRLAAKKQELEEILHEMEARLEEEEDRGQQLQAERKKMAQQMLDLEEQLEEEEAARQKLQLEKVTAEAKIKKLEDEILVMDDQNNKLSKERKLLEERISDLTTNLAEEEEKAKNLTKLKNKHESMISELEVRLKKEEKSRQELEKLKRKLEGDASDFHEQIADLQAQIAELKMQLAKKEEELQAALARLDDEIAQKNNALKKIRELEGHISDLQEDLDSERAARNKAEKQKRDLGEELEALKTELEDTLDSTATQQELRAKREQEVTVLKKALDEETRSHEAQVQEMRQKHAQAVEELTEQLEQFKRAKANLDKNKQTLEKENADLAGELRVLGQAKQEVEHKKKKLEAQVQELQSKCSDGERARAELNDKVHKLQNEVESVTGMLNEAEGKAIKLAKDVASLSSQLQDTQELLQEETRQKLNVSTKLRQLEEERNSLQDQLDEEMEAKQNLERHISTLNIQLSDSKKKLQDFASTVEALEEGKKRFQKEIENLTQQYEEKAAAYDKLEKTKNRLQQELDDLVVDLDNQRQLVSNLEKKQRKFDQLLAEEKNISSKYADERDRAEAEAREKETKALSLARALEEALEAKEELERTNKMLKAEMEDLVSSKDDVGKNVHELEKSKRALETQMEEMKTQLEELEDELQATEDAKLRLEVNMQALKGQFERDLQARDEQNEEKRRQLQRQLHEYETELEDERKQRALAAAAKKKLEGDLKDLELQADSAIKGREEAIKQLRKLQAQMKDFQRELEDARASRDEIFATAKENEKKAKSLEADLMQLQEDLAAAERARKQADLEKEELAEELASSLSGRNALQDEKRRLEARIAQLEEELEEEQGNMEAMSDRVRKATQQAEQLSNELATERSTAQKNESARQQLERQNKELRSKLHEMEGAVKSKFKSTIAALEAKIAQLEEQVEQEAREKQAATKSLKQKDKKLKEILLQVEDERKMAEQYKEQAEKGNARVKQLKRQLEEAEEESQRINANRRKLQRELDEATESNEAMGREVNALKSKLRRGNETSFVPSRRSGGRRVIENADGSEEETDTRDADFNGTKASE
inactive: [1] 0.009 | [2] 0.057 | [3] -0.003 | [4] 0.004 | Nexturastat A -0.014 | vemurafenib 0.051 | [5] -0.006 | [6] -0.253 | givinostat 0.032 | barasertib 0.057 | [7] -0.021 | volasertib -0.045 | [8] 0.042 | epoxomicin 0.061 | [9] -0.005 | [10] 0.046 | [11] 0.019 | rosiglitazone 0.015 | [12] -0.077 | [13] -0.018

NAA38 isoform 2 (UniProt Q9BRA0)
active: [9] 0.265
inactive: [1] 0.018 | [2] 0.041 | [3] 0.018 | [4] -0.044 | Nexturastat A 0.052 | vemurafenib 0.094 | [5] 0.042 | [6] -0.129 | givinostat 0.066 | barasertib -0.025 | [7] -0.045 | volasertib -0.017 | [8] -0.025 | epoxomicin 0.029 | [10] -0.127 | [11] -0.026 | rosiglitazone 0.017 | [12] -0.095 | [13] 0.064

MT-ND4 (UniProt P03905)
UniProt P03905, sequence (P03905 whole entry, looked up): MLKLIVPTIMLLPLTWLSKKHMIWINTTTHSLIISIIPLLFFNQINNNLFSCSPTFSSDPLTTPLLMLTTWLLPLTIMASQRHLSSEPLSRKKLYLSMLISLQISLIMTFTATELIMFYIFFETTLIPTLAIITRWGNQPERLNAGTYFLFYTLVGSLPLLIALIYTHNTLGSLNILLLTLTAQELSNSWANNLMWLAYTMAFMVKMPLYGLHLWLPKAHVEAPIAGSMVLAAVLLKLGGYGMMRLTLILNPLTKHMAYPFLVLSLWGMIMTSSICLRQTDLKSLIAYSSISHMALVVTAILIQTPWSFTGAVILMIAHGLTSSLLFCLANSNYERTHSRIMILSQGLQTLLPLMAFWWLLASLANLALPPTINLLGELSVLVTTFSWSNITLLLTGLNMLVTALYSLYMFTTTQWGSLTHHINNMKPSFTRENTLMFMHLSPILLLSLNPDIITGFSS
inactive: [1] -0.064 | [2] 0.067 | [3] 0.015 | [4] 0.048 | Nexturastat A -0.155 | vemurafenib 0.004 | [5] 0.016 | [6] 0.014 | givinostat 0.058 | barasertib 0.156 | [7] 0 | volasertib -0.102 | [8] -0.028 | epoxomicin 0 | [9] -0.071 | [11] -0.025 | rosiglitazone 0.159 | [12] -0.065 | [13] 0.029
active: [10] 0.391

NR2C2AP isoform 2 (UniProt Q86WQ0)
UniProt Q86WQ0, sequence (Q86WQ0 whole entry, looked up): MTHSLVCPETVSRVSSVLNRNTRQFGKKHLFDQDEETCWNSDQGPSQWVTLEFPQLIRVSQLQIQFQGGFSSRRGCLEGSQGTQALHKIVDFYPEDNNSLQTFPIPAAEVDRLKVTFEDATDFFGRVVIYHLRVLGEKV
inactive: [1] -0.053 | [2] -0.068 | [3] -0.007 | [4] 0.082 | Nexturastat A -0.101 | vemurafenib -0.026 | [5] 0.066 | [6] -0.085 | givinostat -0.035 | barasertib -0.002 | [7] -0.108 | volasertib -0.061 | [8] -0.018 | epoxomicin 0.023 | [9] -0.055 | [10] 0.018 | [11] 0 | rosiglitazone 0.039 | [12] -0.223 | [13] -0.152

NDUFS7 (UniProt O75251)
UniProt O75251, sequence (O75251 whole entry, looked up): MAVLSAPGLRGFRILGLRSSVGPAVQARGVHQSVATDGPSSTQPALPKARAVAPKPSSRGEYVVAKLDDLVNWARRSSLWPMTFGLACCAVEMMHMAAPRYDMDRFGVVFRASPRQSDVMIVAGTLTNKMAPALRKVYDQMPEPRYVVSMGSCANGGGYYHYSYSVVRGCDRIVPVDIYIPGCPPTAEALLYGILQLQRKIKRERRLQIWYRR
inactive: [1] 0.008 | [2] 0.004 | [3] 0.017 | [4] 0.025 | Nexturastat A -0.019 | vemurafenib -0.025 | [5] 0.028 | [6] -0.039 | givinostat 0.113 | barasertib 0.016 | [7] -0.043 | volasertib -0.042 | [8] 0.003 | epoxomicin -0.007 | [9] -0.009 | [10] -0.005 | [11] 0.012 | rosiglitazone 0.053 | [12] -0.029
active: [13] -0.327

MND1 (UniProt Q9BWT6)
UniProt Q9BWT6, sequence (Q9BWT6 whole entry, looked up): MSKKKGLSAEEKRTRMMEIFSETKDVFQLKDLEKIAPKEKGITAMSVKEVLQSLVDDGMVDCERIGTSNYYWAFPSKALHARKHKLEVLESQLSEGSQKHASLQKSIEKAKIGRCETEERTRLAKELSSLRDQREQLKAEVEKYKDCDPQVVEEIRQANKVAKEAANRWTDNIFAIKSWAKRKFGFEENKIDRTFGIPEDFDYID
inactive: [1] 0.034 | [2] 0.021 | [3] 0 | [4] 0.025 | Nexturastat A -0.043 | vemurafenib -0.016 | [5] -0.024 | [6] -0.091 | givinostat 0.048 | barasertib -0.032 | [7] -0.081 | volasertib -0.175 | [8] -0.036 | epoxomicin 0.049 | [9] 0.045 | [10] -0.076 | [11] -0.015 | rosiglitazone -0.008 | [12] 0.04
active: [13] -0.468

NUMA1 (UniProt Q14980)
inactive: [1] 0.03 | [2] -0.029 | [3] -0.009 | [4] -0.073 | Nexturastat A 0.262 | vemurafenib 0.02 | [5] 0.005 | [6] 0.132 | givinostat 0.092 | barasertib 0.005 | [7] 0.065 | volasertib 0.034 | [8] 0.039 | epoxomicin -0.044 | [9] -0.031 | [10] 0.068 | [11] 0.003 | rosiglitazone -0.035 | [12] 0.115 | [13] -0.191

NCAPD2 (UniProt Q15021)
inactive: [1] 0.057 | [2] -0.032 | [3] 0.012 | [4] -0.013 | Nexturastat A 0.058 | vemurafenib 0.119 | [5] 0.041 | [6] 0.101 | givinostat 0.077 | barasertib 0.03 | [7] -0.131 | [8] 0.081 | epoxomicin 0.019 | [9] -0.085 | [10] 0 | [11] 0.075 | rosiglitazone 0.023 | [12] 0.044 | [13] -0.098
active: volasertib -0.486

MRPS12 (UniProt O15235)
inactive: [1] -0.034 | [2] -0.094 | [3] 0.054 | [4] -0.069 | Nexturastat A 0.201 | vemurafenib -0.146 | [5] 0.032 | [6] -0.002 | givinostat 0.077 | barasertib -0.054 | [7] -0.043 | volasertib -0.024 | [8] 0.077 | epoxomicin -0.001 | [9] -0.04 | [10] -0.072 | [11] -0.103 | rosiglitazone 0.063 | [12] 0.091 | [13] -0.014

MPP1 (UniProt Q00013)
UniProt Q00013, sequence (Q00013 whole entry, looked up): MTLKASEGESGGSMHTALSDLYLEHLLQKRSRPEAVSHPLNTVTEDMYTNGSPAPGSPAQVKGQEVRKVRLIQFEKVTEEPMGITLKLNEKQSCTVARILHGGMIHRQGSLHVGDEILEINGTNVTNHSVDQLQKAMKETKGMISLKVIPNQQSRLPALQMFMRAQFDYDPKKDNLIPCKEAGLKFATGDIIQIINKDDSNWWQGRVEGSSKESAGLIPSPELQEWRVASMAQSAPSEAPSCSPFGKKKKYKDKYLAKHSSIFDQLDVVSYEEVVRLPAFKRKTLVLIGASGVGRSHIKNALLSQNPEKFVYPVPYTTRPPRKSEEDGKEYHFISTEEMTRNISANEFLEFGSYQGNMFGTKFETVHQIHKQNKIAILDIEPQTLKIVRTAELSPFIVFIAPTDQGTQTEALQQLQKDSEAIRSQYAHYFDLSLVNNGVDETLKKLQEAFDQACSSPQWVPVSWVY
active: [13] -0.256
inactive: [1] 0.117 | [2] -0.052 | [3] 0.043 | [4] 0.025 | Nexturastat A 0.002 | vemurafenib 0.029 | [5] 0.04 | [6] 0.053 | givinostat 0.062 | barasertib 0.034 | [7] -0.039 | volasertib -0.112 | [8] 0.063 | epoxomicin 0.058 | [9] -0.025 | [10] -0.051 | [11] 0.011 | rosiglitazone 0.051 | [12] 0.043

NNT (UniProt Q13423)
UniProt Q13423, sequence (Q13423 whole entry, looked up): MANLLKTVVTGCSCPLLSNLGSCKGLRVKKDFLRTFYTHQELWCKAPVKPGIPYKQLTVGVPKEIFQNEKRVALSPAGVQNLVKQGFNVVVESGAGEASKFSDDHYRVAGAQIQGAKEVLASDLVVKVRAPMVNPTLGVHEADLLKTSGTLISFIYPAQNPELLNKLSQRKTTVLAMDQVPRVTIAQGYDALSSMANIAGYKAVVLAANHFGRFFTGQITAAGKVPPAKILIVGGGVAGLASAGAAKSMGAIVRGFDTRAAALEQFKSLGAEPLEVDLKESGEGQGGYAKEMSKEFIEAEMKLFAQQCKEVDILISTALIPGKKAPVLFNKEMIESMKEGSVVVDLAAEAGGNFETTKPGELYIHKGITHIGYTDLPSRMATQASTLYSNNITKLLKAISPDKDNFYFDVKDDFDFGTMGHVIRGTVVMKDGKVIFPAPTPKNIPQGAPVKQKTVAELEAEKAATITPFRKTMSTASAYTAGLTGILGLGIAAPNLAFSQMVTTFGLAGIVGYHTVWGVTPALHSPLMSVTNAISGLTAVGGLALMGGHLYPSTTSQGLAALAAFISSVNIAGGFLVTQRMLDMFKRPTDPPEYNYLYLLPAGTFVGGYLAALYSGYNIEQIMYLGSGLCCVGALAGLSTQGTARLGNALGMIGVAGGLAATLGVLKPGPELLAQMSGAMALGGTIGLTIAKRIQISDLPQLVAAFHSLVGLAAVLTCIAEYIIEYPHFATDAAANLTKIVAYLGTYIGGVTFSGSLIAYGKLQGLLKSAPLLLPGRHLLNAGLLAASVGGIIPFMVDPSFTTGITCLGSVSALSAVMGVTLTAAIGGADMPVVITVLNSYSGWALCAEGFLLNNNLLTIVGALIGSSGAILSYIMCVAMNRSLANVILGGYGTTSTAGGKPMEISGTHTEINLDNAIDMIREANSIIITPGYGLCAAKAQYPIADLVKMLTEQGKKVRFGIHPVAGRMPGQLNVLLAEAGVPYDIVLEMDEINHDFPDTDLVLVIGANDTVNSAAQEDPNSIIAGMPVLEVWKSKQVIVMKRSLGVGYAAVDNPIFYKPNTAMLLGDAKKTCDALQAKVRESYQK
inactive: [1] 0.02 | [2] -0.004 | [3] 0.004 | [4] 0.058 | Nexturastat A -0.091 | vemurafenib 0.025 | [5] 0.016 | [6] -0.023 | givinostat 0.001 | barasertib 0.01 | [7] 0 | volasertib 0.013 | [8] 0.036 | epoxomicin 0.023 | [9] -0.018 | [10] -0.073 | [11] 0.015 | rosiglitazone 0.042 | [12] -0.097 | [13] -0.008

NSDHL (UniProt Q15738)
UniProt Q15738, sequence (Q15738 whole entry, looked up): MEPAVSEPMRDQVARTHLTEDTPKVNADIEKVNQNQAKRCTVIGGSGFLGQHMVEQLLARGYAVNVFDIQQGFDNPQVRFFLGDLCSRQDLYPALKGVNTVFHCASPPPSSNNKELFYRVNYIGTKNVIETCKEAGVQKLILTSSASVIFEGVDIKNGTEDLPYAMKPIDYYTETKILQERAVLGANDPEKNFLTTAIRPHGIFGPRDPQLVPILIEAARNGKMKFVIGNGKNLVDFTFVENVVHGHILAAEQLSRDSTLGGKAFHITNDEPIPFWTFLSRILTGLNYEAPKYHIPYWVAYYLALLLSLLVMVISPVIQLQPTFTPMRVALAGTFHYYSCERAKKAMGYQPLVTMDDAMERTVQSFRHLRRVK
inactive: [1] 0.073 | [2] -0.005 | [3] 0.029 | [4] -0.001 | Nexturastat A -0.111 | vemurafenib 0.07 | [5] -0.027 | [6] -0.031 | givinostat -0.013 | barasertib -0.004 | [7] -0.005 | volasertib 0.084 | [8] 0.105 | epoxomicin -0.004 | [9] 0.08 | [10] -0.018 | [11] 0.012 | rosiglitazone 0.002 | [12] -0.193 | [13] -0.001

— the supplement of paper PMC10849652
